This is an account of results in PubChem BioAssay AID485358 (National Center for Advancing Translational Sciences (NCATS), 2010).

The structures appear in SMILES notation. Among all 340,000 compounds or so, about 1,800 (0.53%) were called active.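 Rule for the calls: active = activation over 3 SD above normal in the single-dose calcium agonist read (cut at about 30% in these data); inactive = the rest.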 The entries come from a sample that favours actives as a whole.

The target of the experiment is D(2) dopamine receptor (Homo sapiens) (UniProt P14416). In words: HTS Assay for Allosteric Agonists of the Human D2 Dopamine Receptor: Primary Screen for Agonists. Note: 0% is about no effect. The following applies: HEK293 T-REx D2 cells, calcium flux agonist mode; at 2 µM; hits give high values. Summed up: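 Agonism scored from kinetic calcium signal (1 read/sec, 180 s) following compound pin transfer, after a 10 s baseline. Cells: HEK293 Trex line expressing inducible D2 receptor coupled to calcium, dye-loaded after overnight culture at 30 C.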
Chain of D(2) dopamine receptor (Homo sapiens) (P14416 whole entry, looked up): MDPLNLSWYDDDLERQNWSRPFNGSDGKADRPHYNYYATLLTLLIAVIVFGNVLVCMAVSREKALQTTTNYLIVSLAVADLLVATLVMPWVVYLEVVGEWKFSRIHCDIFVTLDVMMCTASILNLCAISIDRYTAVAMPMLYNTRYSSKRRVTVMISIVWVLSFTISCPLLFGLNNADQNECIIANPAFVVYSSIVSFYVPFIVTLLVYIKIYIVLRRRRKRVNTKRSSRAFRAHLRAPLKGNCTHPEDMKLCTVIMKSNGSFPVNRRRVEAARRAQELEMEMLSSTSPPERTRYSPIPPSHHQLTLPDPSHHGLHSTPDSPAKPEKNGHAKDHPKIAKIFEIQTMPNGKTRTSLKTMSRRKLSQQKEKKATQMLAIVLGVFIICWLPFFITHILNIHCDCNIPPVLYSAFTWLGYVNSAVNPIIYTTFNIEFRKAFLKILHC
On the technique in general: A change in cytosolic calcium serves as a functional read-out for many receptors and channels.
Take `CCc1ccc(NC(=O)C(C)OC(=O)/C=C/c2cccc([N+](=O)[O-])c2)cc1` (stereo not given): the activation is -0.67% (inactive). As to `CCOc1ccc(CNC(=O)c2ccc(CS(=O)c3ccccc3)o2)cc1` (stereo not given), the activation is -0.363% (inactive). As to `CCC1=Nc2cc(C(=O)NCC(C)c3ccccc3)ccc2Sc2ccc(C)cc21` (stereo not given), the activation was -0.272% (inactive). Take `COc1ccc(N2CCN(Cc3nnc(-c4ccccc4)o3)CC2)cc1`: the activation was 0% (inactive). As for `COc1cc(C(=O)NCC(c2ccc(Cl)cc2)N2CCOCC2)cc(OC)c1OC` (stereo not given), the activation is -0.027% (inactive). The same measure for `COc1cc2[nH]c(=S)n(CCN3CCCCC3C)c(=O)c2cc1OC` (stereo not given): 1.14% (inactive); for `CCc1ccccc1NC(=O)Cn1c(=O)n(-c2cccc(C)c2)c(=O)c2c1c1cc(OC)ccc1n2C`: 0.643% (inactive). Consider `O=C(CC(c1ccccc1)c1ccccc1)NCC(O)c1ccc([N+](=O)[O-])cc1` (stereo not given), for which the activation was -0.594% (inactive).

On to `COc1cc(NC(=O)c2noc3c2CSc2ccccc2-3)cc(OC)c1OC`, for which the activation was -0.598% (inactive). As to `Cc1cc(=O)oc2cc(OCCC[n+]3ccccc3)ccc12`, the activation is 0.774% (inactive). Take `CCC(C)NC(=O)CCCc1ccccc1` (stereo not given): the activation is 1.02% (inactive). The result for `CCOc1ccc(/C=C(\C#N)c2nc3ccccc3c(=O)[nH]2)cc1OC` reads -1.7% (inactive); that for `O=C(OCc1nc2ccccc2[nH]1)C1CCCCC1`, 41.5% (active); that for `CC1CCN(CC(O)COc2ccc(C(=O)c3ccccc3)cc2)CC1` (stereo not given), -0.0837% (inactive). Turning to `N#C/C=C/N1CCN(Cc2ccc3c(c2)OCO3)CC1`, the activation is 0.771% (inactive). In the case of `O=C(Nc1cc(-c2nc3ccccc3o2)ccc1Cl)c1cc([N+](=O)[O-])ccc1N1CCOCC1`, the activation was -0.175% (inactive). On to `O=C(Cc1ccc(Br)cc1)N1CCN(c2ccccn2)CC1`, for which the activation is 0.551% (inactive). For the compound `Cc1nc(CN2CCN(C(=O)CCc3nnc(Cc4c[nH]c5ccccc45)o3)CC2)cs1`, the activation was 0.942% (inactive). The same measure for `COc1ccc(OC)c(C(=O)c2coc3ccc(O)c(CN4CCOCC4)c23)c1`: 0.863% (inactive).

Turning to `CCOc1cc(-c2cc(-c3ccc(NC(C)=O)cc3)nc(N)c2C#N)ccc1O`, the activation is 0.571% (inactive). With `COc1ccc(-c2nc(S(=O)(=O)c3ccccc3)c(N3CCCCC3)o2)cc1`, the activation is -0.427% (inactive). The same measure for `Cc1n[nH]c(C)c1S(=O)(=O)N1CCCC(C(=O)NCC2COc3ccccc3O2)C1` (stereo not given): 57.1% (active); for `CCOc1ccccc1N(CC)C(=O)c1cc2ccc3cccnc3c2[nH]1`: 0.0244% (inactive).

Turning to `O=S(=O)(c1cccs1)N1CCN(CCOc2ccccc2)CC1`, the activation is 21.2% (inactive).

As for `COC(=O)c1ccc(Cn2c(SCC(=O)N(C)c3ccccc3)nc3ccccc32)cc1`, the activation is 0.816% (inactive). As for `Cc1cccc(-n2c(=O)c3c(c4cc(C)ccc4n3C)n(CC(=O)Nc3ccccc3Cl)c2=O)c1`, the activation is 0.838% (inactive).

Take `O=C(CC1NCCc2ccccc21)Nc1cccc(Cl)c1` (stereo not given): the activation was 35.2% (active).

With `COc1ccc(NC(=O)C2CCN(c3ccc(Sc4ccc(C)cc4)nn3)CC2)c(OC)c1`, the activation is -0.0405% (inactive).

On to `O=C(CSC1CC(=O)N(CCc2ccccc2)C1=O)Nc1ccc(Cl)cc1` (stereo not given), for which the activation was 49.2% (active). For the compound `Cc1cc(NC(=O)CSc2ncc(C(=O)Nc3ccc(Cl)cc3)c(=O)n2C)no1`, the activation is 0.675% (inactive). In the case of `COC(=O)CN1C(=S)N(c2ccccc2)C(=O)C1CC(=O)Nc1ccc(Cl)cc1` (stereo not given), the activation was -0.464% (inactive).

As for `CC(C)OC(=O)C(C#N)c1nc2ccccc2nc1N1CCN(Cc2ccccc2)CC1` (stereo not given), the activation was 0.138% (inactive).

`O=C(NCC(c1ccco1)S(=O)(=O)c1cccs1)c1ccc(F)cc1` (stereo not given): the activation was 0.728% (inactive). As for `O=C(CN1CCN(c2ccccn2)CC1)Nc1ccc(Br)cc1`, the activation is 43.9% (active). Turning to `COc1cccc(NC(=O)N(Cc2cn(C)c3ccccc23)C2CCCCCC2)c1`, the activation was 0.628% (inactive). The same measure for `COc1cccc(OC)c1OCCN1CCN(C(=O)c2ccco2)CC1`: 87.8% (active); for `CCCn1c2ccccc2c2cnn(CC(=O)N3CCCC(C(=O)OCC)C3)c(=O)c21` (stereo not given): 0.474% (inactive). For the compound `Cc1ccc(C)c(N2CCN(C(=O)Cn3nc(C)c4sc5ccccc5c4c3=O)CC2)c1`, the activation is -0.843% (inactive). The result for `Cc1nc2c(c(=O)n1Cc1ccco1)c1nc3ccccc3nc1n2Cc1ccccc1` reads -0.619% (inactive); that for `CCc1ccc(CN(Cc2ccco2)C(=O)c2ccccc2Cl)cc1`, 0.564% (inactive). The same measure for `CCOC(=O)CC1C(=O)NCCN1c1nc2c(C)cccn2c(=O)c1/C=C1\SC(=S)N(C(C)CC)C1=O` (stereo not given): 61.9% (active). The result for `CCOC(=O)c1c(C)[nH]c(CCC(=O)Nc2ccc(OC)c(OC)c2)c1C` reads -0.832% (inactive); that for `CCSc1nnc2c(n1)OC(c1ccc(OCC(=O)O)cc1)Nc1ccccc1-2` (stereo not given), -0.918% (inactive); that for `Cc1ccc(O)c(-c2cc(C(=O)NCc3ccccc3)[nH]n2)c1`, 0.766% (inactive). As for `O=c1cc(CN2CCN(c3cccc(Cl)c3)CC2)c2cc3c(cc2o1)CCCC3`, the activation is -0.276% (inactive). With `COC(=O)c1ccc(-c2nc3cc(NC(C)=O)ccc3o2)cc1`, the activation is -2.97% (inactive). Turning to `Cc1ccc(S(=O)(=O)c2nc(-c3ccco3)oc2SCC(=O)Nc2ccc(F)cc2)cc1`, the activation is -0.0829% (inactive). For `Cc1ccc(Nc2ccc3cc(S(=O)(=O)N4CCCCC4)ccc3n2)cc1F`, the activation was 0.936% (inactive). The result for `Cc1ccccc1OCC(O)CN1CCN(c2ccccn2)CC1` (stereo not given) reads 64.7% (active); that for `OC(COCC1COc2ccccc2O1)CN1CCN(c2ccc(F)cc2)CC1` (stereo not given), 8.89% (inactive).

`O=C(Nc1ccc(F)cc1F)N1CCCN(CCOc2ccccc2)CC1`: the activation is 41.8% (active). The result for `COc1cccc(CNC(=O)C(=O)NCC(c2cccs2)S(=O)(=O)c2ccccc2)c1` (stereo not given) reads 17.6% (inactive); that for `Cc1ccc(CN2CCN(/N=C/c3cccnc3)CC2)c(C)c1`, -0.239% (inactive). On to `CC1CCCCN1S(=O)(=O)c1ccc(F)c(C(=O)Nc2ccccc2C(F)(F)F)c1` (stereo not given), for which the activation is 0.192% (inactive). Consider `O=C(c1ccco1)N1CCN(CCOc2ccccc2)CC1`, for which the activation is 74.5% (active). In the case of `CC(=O)N1CCCc2cc(S(=O)(=O)Nc3ccc(Cl)cc3F)ccc21`, the activation was 0.983% (inactive). The same measure for `CCN(CC)c1ccc(NC(=O)CN2CCN(c3ccccn3)CC2)cc1`: 26.5% (inactive); for `O=C(CN1CCN(c2cccc(Cl)c2)CC1)Nc1ccc(S(=O)(=O)N2CCOCC2)cc1`: 56.5% (active). For `O=C(CCN1CCN(C/C=C/c2ccccc2)CC1)Nc1ccccc1Cl`, the activation was 76% (active). Regarding `CCCCCC(=O)NC(=S)NNC(=O)c1ccc([N+](=O)[O-])cc1`, the activation is 2.53% (inactive). Regarding `O=C(CN1CCN(S(=O)(=O)c2cc(Cl)ccc2Cl)CC1)c1ccc(O)c(O)c1`, the activation is 57.8% (active). Regarding `Cc1ccc(NC(=O)Cn2nnc3sc4c(c3c2=O)CCC(C)C4)cc1` (stereo not given), the activation is 0.94% (inactive). Take `COc1cccc(CNC(=O)c2cc(=O)[nH]c3ccc(S(=O)(=O)N4CCCCC4)cc23)c1`: the activation was 0.436% (inactive). The same measure for `COc1cc(OC)cc(C(=O)N[C@H](C(=O)OCC(=O)NC(C)c2ccccc2)C(C)C)c1` (stereo not given in full): 32.6% (active); for `CC(C)CCN1CCN(Cc2ccc(C(F)(F)F)cc2)CC1CCO` (stereo not given): -0.55% (inactive); for `CCOC(=O)c1cccc(NC(=O)C2CCN(c3ncnc4c3nc3n4CCCCC3)CC2)c1`: -0.296% (inactive). Turning to `Cc1ccc(C)c(CN2C(=O)c3ccccc3S(=O)c3ccc(C(=O)N4CCOCC4)cc32)c1` (stereo not given), the activation is 0.908% (inactive). Consider `COc1ccccc1CN1CCC(CNC(=O)c2cnn(-c3cccc(Cl)c3)c2C2CCN(C(=O)OC(C)(C)C)CC2)CC1`, for which the activation is 1.52% (inactive). Consider `CCN1CCN(c2ncc3c(n2)CC(c2ccccc2O)CC3=O)CC1` (stereo not given), for which the activation was -0.199% (inactive). With `CCOCCCn1c(SCC(=O)Nc2ccc(CC)cc2)nc2ccccc2c1=O`, the activation is 0.545% (inactive).

Consider `COc1ccc(CNC(=O)C(C)NCc2ccccc2Cl)cc1` (stereo not given), for which the activation is -0.182% (inactive). For `CC(C(=O)O)N1C(=O)c2cccc3cccc1c23` (stereo not given), the activation was 0.197% (inactive).

For `O=C(c1ccc(Br)o1)N1CCN(CCOc2ccccc2)CC1`, the activation was 67.9% (active). On to `Cc1ccc(CNC(=O)c2cccc3c2C(=O)c2ccc(N4CCC(C)CC4)cc2S3(=O)=O)cc1`, for which the activation is 32% (active). Regarding `Cc1ccc(CN2CCN(/N=C/c3ccco3)CC2)c(C)c1`, the activation is 0.881% (inactive).

Turning to `COc1ccccc1NC(=O)CSc1oc(-c2ccco2)nc1S(=O)(=O)c1ccc(Br)cc1`, the activation is -0.604% (inactive). As for `CCS(=O)(=O)N1CCC(N2CCN(c3ccccc3)CC2)CC1`, the activation was 68% (active). The same measure for `CC1CCN(c2c(NCc3ccc(C(=O)NCc4ccccc4)cc3)c(=O)c2=O)CC1`: -1.43% (inactive). The same measure for `CN(C)C(=O)c1nc2ccc(Cl)cn2c1CN1CCN(c2ncccn2)CC1`: 5.69% (inactive); for `CCc1ccc(CN(Cc2ccco2)C(=O)COc2ccc(Cl)c(C)c2)cc1`: 3.85% (inactive). The same measure for `Cc1ccc(CSc2nc3ccsc3c(=O)n2CCC(C)C)cc1`: 0.237% (inactive).

As to `CCOc1ccccc1C(=O)NC1(C(F)(F)F)NC(=O)N(CCc2ccc(OC)c(OC)c2)C1=O` (stereo not given), the activation is -1.49% (inactive).

Take `O=C(CN1CCN(C/C=C/c2ccccc2)CC1)Nc1ccc(F)cc1F`: the activation was 0.754% (inactive).

`Fc1ccc(-c2nc(Nc3cccc(Cl)c3)nc3c2COc2ccccc2-3)cc1`: the activation is -1.77% (inactive). As to `O=C(NCCc1ccc(Cl)cc1)c1ccc2c(c1)N(Cc1ccc(F)cc1)C(=O)CS2`, the activation is -0.585% (inactive). `CC(C)CCN1CCN(Cc2cn[nH]c2C2CCCCC2)CC1CCO` (stereo not given): the activation was 71.9% (active). As for `O=C(C(Cl)Cl)N1CCN(c2ccccn2)CC1`, the activation was 4.39% (inactive). In the case of `CCc1ccccc1NC(=O)c1ccc(F)c(S(=O)(=O)NC2CCCCCC2)c1`, the activation is 0.52% (inactive). In the case of `Cn1c2ccccc2c2c(C(=O)N3CCN(c4ccc(F)cc4)CC3)cn(C3CCCC3)c(=O)c21`, the activation is 0.715% (inactive).

As to `O=C(c1ccc2c(c1)N(Cc1ccccc1)C(=O)c1ccccc1S2(=O)=O)N1CCCC1`, the activation is 1.63% (inactive). Turning to `O=S(=O)(c1cc(Cl)ccc1Cl)N1CCN(Cc2ccco2)CC1`, the activation was -1.47% (inactive).

As for `CCCCCCc1cc2cc(-c3nnc(-c4ccccc4)o3)c(=O)oc2cc1O`, the activation is 32.4% (active).

Turning to `CCOc1cc2[nH]c(=S)n(CCCN3CCCC3=O)c(=O)c2cc1OCC`, the activation was -1.56% (inactive). The result for `COc1ccccc1CN1CCC(CNC(=O)c2cnn(-c3ccccc3Cl)c2C2CCN(C(=O)OC(C)(C)C)CC2)CC1` reads 3.36% (inactive).

`O=C(Nc1ccccc1C(=O)N1CCCCC1)c1ccco1`: the activation is -0.0145% (inactive).
